DUX4 txn inh – blocks DUX4-driven transcriptional activation; 293T-iDUX4 ZSCAN4-Gaussia luciferase reporter, 24 h; active compounds read low; activity change, negative = inhibition, % (concentration not given with the values); 37,000 compounds, 0.8% hits;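 active = mean inhibition of at least 10% in the main channel, exceeding the control channel by a set limit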;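 note: 0% = median of neutral control wells and -100% = median of positive control wells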
* marks the source's active call; other numbers are inactive results; ! = not active in a repeat. This is one part of a sample in which hits are shown more often than they occur.

SMILES	DUX4 txn inh
CNC(=O)C[C@H]1CC[C@H]2[C@@H](COc3ccc(NC(=O)CN(C)C)cc3C(=O)N2C)O1	-1
CCC(=O)N1[C@H](CO)[C@H](c2ccccc2)C12CN(C(=O)c1cnccn1)C2	8
CN(C)C(=O)c1ccc(-c2ccc([C@@H]3[C@@H](CO)N4CCCCN(CCC(F)(F)F)C[C@@H]34)cc2)cc1	11
C[C@@H]1CN([C@H](C)CO)C(=O)c2ccccc2-c2ccccc2CO[C@@H]1CN(C)Cc1ccc2c(c1)OCO2	-10
CC(C)CC#Cc1ccc([C@@H]2[C@H]3CN(S(C)(=O)=O)CC(=O)N3[C@H]2CO)cc1	12
CC(=O)N1CC2(C1)[C@@H](c1ccc(-c3ccc(F)cc3)cc1)[C@@H](CO)N2C(C)=O	1
COCC(=O)N1CC(=O)N2[C@H](CO)[C@H](c3ccc(C#Cc4cccnc4)cc3)[C@H]2C1	-22*
O=C(C[C@@H]1C[C@@H]2c3cc(NC(=O)Nc4ccc(C(F)(F)F)cc4)ccc3O[C@@H]2[C@@H](CO)O1)NCc1ccc2c(c1)OCO2	-7
COc1cccc(NC(=O)N2CC(=O)N3[C@H](CO)[C@@H](c4ccc(C#CC5CCCCC5)cc4)[C@@H]3C2)c1	5
O=C(c1ccc(F)cc1)N1CC[C@@H]2[C@H](CO)Nc3ccc(C#Cc4ccc(F)cc4)cc3[C@@H]21	-20*
COc1ccc(C#Cc2ccc([C@@H]3[C@H](CO)N4CCCCN(Cc5ccncc5)C[C@@H]34)cc2)cc1	0
COc1ccc(CN2C[C@@H](O)COC[C@@H]3O[C@H](CC(=O)NCCN4CCCC4)CC[C@H]32)cc1	5
CN1c2ccc(-c3cccc(F)c3)cc2[C@@H]2[C@@H](CCN2C(=O)C2CCC2)[C@H]1CO	-35*
COc1ccc(C[C@H]2CCn3nncc3COC[C@@H](CC(C)C)NC2=O)cc1	1
O=C(C1CCCC1)N1CC2(C1)[C@@H](c1ccccc1)[C@@H](CO)N2Cc1ccc(Cl)cc1	-8
Cc1ccccc1-c1ccc([C@H]2[C@H](CO)N3CCCCN(S(=O)(=O)c4ccc(F)cc4)C[C@@H]23)cc1	-56*
CC(C)CC#Cc1ccc([C@H]2[C@@H](CO)N3C(=O)CN(C(=O)Cc4ccccc4)C[C@H]23)cc1	-3
COCC#Cc1ccc([C@@H]2[C@H]3CN(Cc4cccnc4)CCCCN3[C@H]2CO)cc1	6
CN(C)C(=O)c1ccc(-c2ccc(C3[C@@H]4CN(S(=O)(=O)c5ccccc5F)C[C@H]3N4)cc2)cc1 (stereo partly specified)	1
Cc1ccccc1-c1ccc(C2[C@@H]3CN(C(=O)C4CCOCC4)C[C@H]2N3)cc1 (stereo partly specified)	1
O=C(c1ccccn1)N1CC2(C1)[C@@H](c1ccccc1)[C@H](CO)N2C(=O)C1CCC1	2
COc1ccc2c3c([nH]c2c1)[C@H](CO)N(Cc1ccncc1)CC31CN(C(=O)Cc2ccncc2)C1	12
CNC(=O)C[C@@H]1CC[C@H]2[C@@H](COc3ccc(NC(=O)NC(C)C)cc3C(=O)N2C)O1	-5
CCCC(=O)Nc1ccc2c(c1)C(=O)N(C)C[C@@H](OC)[C@H](C)CN(Cc1ccccc1OC)[C@H](C)CO2	-2
COc1cccc(CN(C)C[C@H]2OCc3ccccc3-c3ccccc3C(=O)N([C@H](C)CO)C[C@H]2C)c1	-7
SMILES	DUX4 txn inh
COc1cccc(S(=O)(=O)N2C[C@@H]3N[C@H](C2)C3c2ccc(-c3ccccc3C)cc2)c1 (stereo partly specified)	-36*!
CC(=O)N1CC(=O)N2[C@H](CO)[C@H](c3ccc(C#Cc4cccnc4)cc3)[C@H]2C1	-20*
C[C@@H]1CN([C@H](C)CO)C(=O)c2c(c3ccccc3n2C)-c2ccccc2CO[C@H]1CN(C)Cc1ccccc1C(F)(F)F	-49*
Cn1cnc(S(=O)(=O)N2CCCCN3[C@H](CO)[C@H](c4ccc(-c5cccc(F)c5)cc4)[C@@H]3C2)c1	6
O=C(Cc1ccccc1)N1CC[C@@H]2[C@H](CO)Nc3ccc(C#Cc4cccc(F)c4)cc3[C@@H]21	-19*
C[C@@H]1CN([C@H](C)CO)C(=O)c2ccccc2-c2ccccc2CO[C@H]1CN(C)S(=O)(=O)c1cccc(F)c1	2
CO[C@@H]1CN(C)C(=O)c2ccc(NC(=O)C3CC3)cc2OC[C@H](C)N(Cc2cncnc2)C[C@@H]1C	-5
C/C=C/c1ccc(C2[C@H]3CNC[C@@H]2N3S(=O)(=O)c2ccccc2C)cc1 (stereo partly specified)	13
COc1ccc2c3c([nH]c2c1)[C@H](CO)N(C(=O)Nc1ccc(F)cc1)CC31CN(S(C)(=O)=O)C1	7
COc1ccc2c3c([nH]c2c1)[C@H](CO)N(C(C)=O)CC31CCN(Cc2ccccc2Cl)CC1	-8
CN(C)C(=O)c1ccc(-c2ccc([C@@H]3[C@@H](CO)N4CCCCN(CCC(F)(F)F)C[C@H]34)cc2)cc1	7
C[C@H](CO)N1C[C@H](C)[C@@H](CN(C)S(C)(=O)=O)OCc2ccccc2-c2c(n(C)c3ccccc23)C1=O	17
O=C(c1ccccc1)N1CC[C@@H]2[C@@H](CO)Nc3ccc(C#Cc4cccc(F)c4)cc3[C@@H]21	-43*
